This note sets out measurements from PubChem BioAssay (NCI).

Compounds without any hit were thinned out: in the full panel of roughly 83,000, 20% have a hit.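 Step 1: grow cells in 96-well plates. Step 2: add test compound at a single concentration. Step 3: incubate 48 h. Step 4: record percent growth.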 Values without a mark were called inactive. Active and inactive are the calls of the source. Rule for the calls: active = growth percent below 10; inactive = the rest.

Common to all, as to assay: NCI-60 one-dose screen, 48 h (100 = growth as untreated, 0 = no growth, -100 = all killed)
One assay concerns A549/ATCC NSCLC. The note with it: 10 µM.
The test system of the next assay is K-562 leukemia. The note with it: 10 µM.
Another assay relates to MDA-MB-231 breast. The note with it: 10 µM.
Another assay has as its system SK-MEL-28 melanoma. The note with it: 10 µM.
A further assay relates to CAKI-1 renal. The note with it: 10 µM.
The next assay relates to MOLT-4 leukemia. The note with it: 10 µM.
Another assay deals with SR leukemia. The note with it: 10 µM.
The next assay concerns HS 578T breast. The note with it: 10 µM.
The next assay relates to BT-549 breast. The note with it: 10 µM.
The test system of the next assay is SW-620 colon. The note with it: 10 µM.
The next assay deals with HCC-2998 colon. The note with it: 10 µM.
For another assay, the system named is KM12 colon. The note with it: 10 µM.
A further assay has as its system NCI-H23 lung. The note with it: 10 µM.
The next assay has as its system SNB-75 CNS. The note with it: 10 µM.
A further assay concerns PC-3 prostate. The note with it: 10 µM.
A further assay concerns UO-31 renal. The note with it: 10 µM.
Another assay has as its system ACHN renal. The note with it: 10 µM.
In another assay the test system is MDA-MB-468 breast. The note with it: 10 µM unless noted.
For a further assay, the system named is LOX IMVI melanoma. The note with it: 10 µM.
Another assay deals with OVCAR-3 ovarian. The note with it: 10 µM.

In the case of `CC(C)N=C([Se])NC(=O)c1ccccc1`, the growth is 8.83% (active) in the assay on A549/ATCC NSCLC; 15.9% in the assay on K-562 leukemia; -48.6% (active) with MDA-MB-231 breast; -43.9% (active) in the assay on SK-MEL-28 melanoma; -80.7% (active) with CAKI-1 renal; 2.86% (active) in the assay on MOLT-4 leukemia. For the same compound, the growth in the assay on SR leukemia is -9.62% (active); with HS 578T breast, -2.5% (active); in the assay on BT-549 breast, 40.6%; with SW-620 colon, -20.9% (active); with HCC-2998 colon it was -35.5% (active); in the assay with KM12 colon it was -8.34% (active).
Consider `O=C(/C=C/c1ccccc1)c1nc2ccccc2n1Cc1ccc(Br)cc1`, for which the growth with NCI-H23 lung was -71.5% (active); in the assay with K-562 leukemia, -17.2% (active); with SNB-75 CNS, 16.2%; in the assay with PC-3 prostate it was -31% (active); in the assay with SK-MEL-28 melanoma it was -73.3% (active); with UO-31 renal, -94.9% (active). Besides, the growth with ACHN renal was -74.5% (active); with MOLT-4 leukemia it was -12% (active); in the assay with SR leukemia it was -19.5% (active); in the assay with KM12 colon it was -32.5% (active); in the assay with MDA-MB-468 breast, -93.1% (active).
As to `COc1cc(OC)c(S(=O)(=O)N(CCCl)CCCl)cc1C(=O)/C=C/c1cc(OC)c(OC)c(OC)c1`, the growth in the assay with K-562 leukemia is 4.13% (active); in the assay with MDA-MB-231 breast, 23.4%; with SNB-75 CNS, -78.2% (active); in the assay with LOX IMVI melanoma, -84.5% (active); in the assay with SK-MEL-28 melanoma it was -68.5% (active); with UO-31 renal, -93.9% (active). Further, the growth was 2.37% (active) in the assay on ACHN renal; -1.79% (active) in the assay with MOLT-4 leukemia; 2.75% (active) in the assay with SR leukemia; 78.3% in the assay with HS 578T breast; -84.7% (active) with BT-549 breast; 7.43% (active) in the assay with SW-620 colon. For the same compound, the results for the growth in the assay with HCC-2998 colon, with KM12 colon and in the assay with MDA-MB-468 breast were -91.1% (active), -61.2% (active) and -40.5% (active), respectively.
Take `N#C[Se]CC(=O)Nc1cccc(C(F)(F)F)c1`: the growth was -46.7% (active) with NCI-H23 lung; 20.5% in the assay with K-562 leukemia; -23.5% (active) in the assay with SNB-75 CNS; -63.2% (active) in the assay with SK-MEL-28 melanoma; -38% (active) with ACHN renal; -72.1% (active) with CAKI-1 renal. The growth in the assay on MOLT-4 leukemia was 9.42% (active); in the assay on SR leukemia, 18.5%; with BT-549 breast, -90.2% (active); in the assay with MDA-MB-468 breast it was -86.7% (active).
Turning to `O=C(/C=C/c1ccco1)c1nc2ccccc2n1Cc1ccc(Br)cc1`, the growth with NCI-H23 lung is 27.4%; in the assay with K-562 leukemia, 7% (active); with MOLT-4 leukemia, 3.6% (active); in the assay with SR leukemia it was 4.72% (active); with BT-549 breast it was 6.02% (active); in the assay on MDA-MB-468 breast, -14.5% (active).
With `O=C(/C=C/c1ccc(Cl)cc1)c1nc2ccccc2n1Cc1ccc(F)cc1`, the growth in the assay on NCI-H23 lung is 33.4%; in the assay on K-562 leukemia it was 5.25% (active); in the assay on PC-3 prostate, 19.5%; in the assay on SK-MEL-28 melanoma, 38.9%; in the assay on UO-31 renal it was 31.4%; with MOLT-4 leukemia, -0.463% (active). Also, the growth is -8.72% (active) in the assay on SR leukemia; 22.7% with OVCAR-3 ovarian; 2.95% (active) in the assay with BT-549 breast; 24.9% with KM12 colon; -5.26% (active) in the assay on MDA-MB-468 breast.
As to `CC(=O)Oc1ccccc1C(=O)[Se]C(=NC(C)C)NC(C)C`, the growth in the assay on K-562 leukemia is -29.6% (active); in the assay on MDA-MB-231 breast, -50.5% (active); with LOX IMVI melanoma, -80% (active); in the assay on UO-31 renal, -100% (active); with MOLT-4 leukemia, -15.4% (active); in the assay with SR leukemia, -27.5% (active). For the same compound, the growth is -15.6% (active) with HS 578T breast, -94.7% (active) in the assay with BT-549 breast, -72.4% (active) with SW-620 colon and -64.4% (active) with MDA-MB-468 breast.
As to `O=C(/C=C/c1ccc(F)cc1)c1nc2ccccc2n1Cc1ccc(Br)cc1`, the growth is -75.4% (active) in the assay with NCI-H23 lung; -12.7% (active) in the assay with K-562 leukemia; -39.4% (active) in the assay with PC-3 prostate; -73.9% (active) in the assay with ACHN renal; -13.4% (active) with MOLT-4 leukemia; -19.5% (active) in the assay with SR leukemia. The growth is -73.6% (active) in the assay on OVCAR-3 ovarian; -78.1% (active) in the assay on BT-549 breast; -97.6% (active) in the assay with HCC-2998 colon; -25.3% (active) in the assay on KM12 colon; -90.8% (active) in the assay on MDA-MB-468 breast.
Turning to `C=CC[Se]C(=O)c1ccc(C(=O)[Se]CC=C)s1`, the growth with A549/ATCC NSCLC was 1.38% (active); in the assay with K-562 leukemia it was -23.1% (active); in the assay with MDA-MB-231 breast it was -36.4% (active); with SNB-75 CNS it was -96.8% (active); with PC-3 prostate it was -58.2% (active); with ACHN renal it was -45.6% (active). Moreover, the growth with CAKI-1 renal is -83.9% (active); in the assay on MOLT-4 leukemia it was -13.9% (active); in the assay with SR leukemia, -30% (active); in the assay on HS 578T breast, -22.1% (active); in the assay with SW-620 colon, -77.4% (active); with KM12 colon, -85.1% (active). The growth in the assay with MDA-MB-468 breast is -60.6% (active).
On to `COc1ccc2cc([C@H](C)C(=O)[Se]CCC#N)ccc2c1`, for which the growth in the assay on K-562 leukemia was 4.12% (active); in the assay on MDA-MB-231 breast, -59.9% (active); with SNB-75 CNS, -46.8% (active); in the assay on PC-3 prostate it was -10.1% (active); in the assay with SK-MEL-28 melanoma, -37.9% (active); in the assay on UO-31 renal it was -71.2% (active). Moreover, the growth in the assay with MOLT-4 leukemia is 5.75% (active); in the assay with SR leukemia it was 0.13% (active); in the assay on HS 578T breast, -10.2% (active); in the assay with BT-549 breast it was -8.75% (active); with SW-620 colon, -22.9% (active); with KM12 colon, 5.84% (active). The growth in the assay with MDA-MB-468 breast is -56.6% (active).
With `COC(=O)C[C@](O)(CCCC(C)C)C(=O)O[C@H]1C(OC)=C[C@@]23CCCN2CCc2cc4c(cc2[C@@H]13)OCO4`, the growth with NCI-H23 lung is -25% (active); with A549/ATCC NSCLC, -7.85% (active); with K-562 leukemia, 3.55% (active); in the assay on MDA-MB-231 breast, 7.43% (active); in the assay with SNB-75 CNS, -46.7% (active); in the assay on MOLT-4 leukemia, 1.41% (active). The growth with SR leukemia was -24.8% (active); in the assay with HS 578T breast, -4.94% (active); in the assay on BT-549 breast, -17.8% (active); with SW-620 colon it was -10.5% (active); in the assay with HCC-2998 colon, -36.4% (active); in the assay with KM12 colon, 0.453% (active). The growth in the assay with MDA-MB-468 breast is -27.4% (active).
With `O=C([Se]C1C=CCCC1)c1ccc(C(=O)[Se]C2C=CCCC2)s1` (stereo not drawn), the growth in the assay on NCI-H23 lung was -74% (active); with K-562 leukemia, 6.15% (active); in the assay on UO-31 renal, -100% (active); in the assay with MOLT-4 leukemia, 0.117% (active); in the assay with SR leukemia it was -33% (active); in the assay with OVCAR-3 ovarian, -92.4% (active). The growth is -65.7% (active) in the assay with BT-549 breast, -67.8% (active) in the assay on HCC-2998 colon and -95.7% (active) with MDA-MB-468 breast.
`O=C(/C=C/c1cccc(Br)c1)c1nc2ccccc2n1Cc1ccc(Br)cc1`: the growth was -50.7% (active) with NCI-H23 lung; -2.19% (active) in the assay with K-562 leukemia; 0.947% (active) with PC-3 prostate; 16.6% in the assay with CAKI-1 renal; -6.66% (active) in the assay on MOLT-4 leukemia; -12.4% (active) with SR leukemia. Further, the results for the growth with OVCAR-3 ovarian, in the assay with BT-549 breast and in the assay with MDA-MB-468 breast were -51.5% (active), -44.7% (active) and -58.5% (active), respectively.
